From the supplement of paper PMC3334620
Over roughly 33,000 sequences, “E-score (-0.5 to 0.5)” has its median near -0.011; the highest 2% begin near 0.28. The sample as a whole holds a higher share of the highest values than the screen did.

The sequences below were run against T1, Gcr1 (UniProt P07261) (assay: PBM E-score (8-mer binding enrichment) (E-score (-0.5 to 0.5)); higher = stronger / more preferred TF binding). Details: protein concentration: 100 nM; construct: GST-full length.
T1 sequence: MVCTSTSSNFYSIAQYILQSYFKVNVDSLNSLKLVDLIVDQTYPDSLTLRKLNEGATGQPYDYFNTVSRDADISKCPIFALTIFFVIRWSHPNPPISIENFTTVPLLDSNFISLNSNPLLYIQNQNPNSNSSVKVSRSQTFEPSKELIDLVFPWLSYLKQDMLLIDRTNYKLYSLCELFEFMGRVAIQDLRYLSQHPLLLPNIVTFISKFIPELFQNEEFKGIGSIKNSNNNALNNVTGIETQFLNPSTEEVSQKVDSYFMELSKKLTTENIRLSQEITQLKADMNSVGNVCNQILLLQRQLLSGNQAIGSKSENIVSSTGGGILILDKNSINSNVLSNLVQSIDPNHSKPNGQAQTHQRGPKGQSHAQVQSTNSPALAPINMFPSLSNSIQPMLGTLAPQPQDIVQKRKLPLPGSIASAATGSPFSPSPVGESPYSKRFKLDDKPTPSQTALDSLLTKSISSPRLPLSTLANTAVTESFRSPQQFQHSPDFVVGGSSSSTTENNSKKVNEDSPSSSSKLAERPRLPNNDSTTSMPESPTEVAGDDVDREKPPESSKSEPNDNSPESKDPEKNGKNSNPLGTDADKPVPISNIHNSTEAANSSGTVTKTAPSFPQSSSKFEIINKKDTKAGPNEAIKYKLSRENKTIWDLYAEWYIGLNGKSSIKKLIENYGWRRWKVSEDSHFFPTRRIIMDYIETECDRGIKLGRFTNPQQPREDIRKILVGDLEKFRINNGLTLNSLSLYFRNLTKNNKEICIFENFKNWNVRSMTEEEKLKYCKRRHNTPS
Method: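 Universal 'all 10-mer' protein binding microarrays (Agilent AMADID 015681) probed with GST-tagged S. cerevisiae TFs (full-length or DBD) made by in vitro transcription/translation (PURExpress), about 100-200 nM. Bound TF was detected with fluorescent anti-GST. Each ungapped 8-mer (which stands for itself and its reverse complement) is scored by the PBM enrichment score (E-score), a modified Wilcoxon-Mann-Whitney statistic from -0.5 to +0.5, computed with the Universal PBM Analysis Suite. Scale: above 0.35 generally sequence-specific binding.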

Point of comparison: CCATTGGC, “PBM E-score” value 0.0633. Against it:
- CGCAGTTA — higher, 0.15
- ACGTAGCT — higher, 0.282
- ACGTAGCC — higher, 0.14
- ACGTAGCA — lower, -0.079
- CGGTTGGA — lower, 0.0351
- GCAATCGC — lower, -0.113
- ATTCAAGC — lower, -0.0491
- CCTCTATA — higher, 0.266
- CTGGATAC — higher, 0.135
- CTGGATGA — lower, 0.0353
- ATGGATGC — higher, 0.389
- ATGGATGG — lower, -0.034
- ATGGATGA — lower, -0.0514
- CTGGATGC — higher, 0.425
- ACGGGGGC — lower, -0.08
- AGTCCGGA — lower, 0.0284
- ATCGGATA — higher, 0.0757
- TGTAGACA — lower, -0.0678
- AAACTGGT — higher, 0.178
- TCGCCGCA — lower, 0.0198
- CGCTCAAC — lower, -0.0355
- CGCACCCG — lower, 0.0194
- AGCACCAT — higher, 0.282
- AGCACCCG — higher, 0.282
- AGCACCCT — higher, 0.277
- AGCACCAG — higher, 0.156
- AGCACACC — lower, -0.188
- AACACCCA — lower, -0.0911
- AGCACCAC — higher, 0.235
- AGCACCCA — higher, 0.351
- CAAGATTC — higher, 0.122
- GAAGCGCA — higher, 0.129
- AGGTAAAG — lower, -0.112
- TATGCTAA — lower, -0.0329
- GATGCTAC — higher, 0.338
- CATGCTAC — lower, -0.123
- GATGCTGA — higher, 0.312
- GGTGCTTA — higher, 0.259
- GGTGCTGA — higher, 0.335
- CATGCTGA — lower, -0.229
- AATGCTAA — higher, 0.206
- AATGCTAC — lower, -0.0602
- CGTGCTGA — lower, -0.14
- GATGCTGC — higher, 0.276
- GATGCTAA — higher, 0.372
- AAGGCGAA — lower, -0.0278
- CACAATGA — higher, 0.0838
- GCTTCAAA — higher, 0.192
- AGTTGGCG — higher, 0.0665
- CACTCCAG — higher, 0.0875
- ACCGCGGC — higher, 0.143
- ACGCCGGA — higher, 0.0899
- CATTTGGC — lower, -0.0265
- CACCTGCC — lower, -0.127
- ACCAATGG — lower, 0.0385
- ACACTGAG — lower, -0.126
- CCCATTTC — lower, -0.0272
- GTATTTAA — higher, 0.117
- CTATTTAA — higher, 0.309
- CCATTTAC — higher, 0.0873
- ACTATTTA — higher, 0.293
- ATATTTAA — higher, 0.111
- CCCATTTA — higher, 0.293
- CCATTTAA — higher, 0.304
- ACCATTTA — lower, 0.0518
- CCATTTTA — higher, 0.23
- GCTATTTA — lower, -0.162
- CCTATTTA — higher, 0.247
- ACAGTCCA — lower, -0.304
- TACCGTGA — lower, 0.0127
- ACTCTTCT — lower, 0.0323
- TCCGGAAA — higher, 0.172
- CACCCGGA — higher, 0.136
- CGAAGTAC — lower, -0.022
- CGCCAAAG — lower, 0.0195
- TCAACTAA — lower, -0.00686
- ACGACGGG — lower, 0.00739
- AATTACAG — higher, 0.283
- AATTACAT — higher, 0.0891
- CATTACAG — lower, -0.0702
- CCACCCTC — lower, -0.00165
- CAAAATTC — higher, 0.306
- AAAAATTC — lower, 0.0187
- CAAAATTG — lower, 0.0415
- GCTAGCAC — lower, -0.0767
- GCAGGCCC — lower, -0.133
- ACAAGCTA — lower, -0.0171
- ACACAAAA — higher, 0.141
- ACACAATA — lower, 0.0111
- CCACAATA — higher, 0.3
- CCACAATC — higher, 0.156
- CCACAAAG — higher, 0.16
- CCACAAAA — higher, 0.282
- CTCGGTAA — lower, -0.22
- AAACCTAA — higher, 0.0813
- CCTTTCAG — lower, -0.117
- GGGGGACA — lower, 0.0151
- AGTCTGTA — lower, -0.152
- CCCCGTTC — lower, -0.082
- GACGCCCA — higher, 0.427
- CACGCCCA — lower, -0.107
- GGCGCCCA — higher, 0.398
- GACGCCCC — lower, 0.0383
- AGCGCCCC — higher, 0.153
- GGCGCCCC — higher, 0.308
- AGCGCCCA — higher, 0.183
- TGCGCCCA — higher, 0.0933
- CGCGCCCC — higher, 0.243
- CGAGAGGA — lower, -0.113
- CCCGGGGC — lower, 0.0219
- ACAAGCAT — higher, 0.15
- GCGGCGGA — lower, 0.0513
- AATTTGTC — lower, -0.00767
- CTGGCTGA — lower, -0.225
- CTAGCTTA — lower, -0.172
- ATGGCTGC — higher, 0.168
- ATGGCTTG — lower, -0.236
- CTGGCTGC — higher, 0.35
- ACGGCTGC — lower, -0.014
- ATGGCTTA — lower, 0.0216
- CCGGCTGC — higher, 0.314
- CCGGCTGA — lower, -0.138
- CTAGCTTC — higher, 0.316
- ATAGCTTC — higher, 0.249
- ATGGCTTC — higher, 0.3
- CGCCCCGA — lower, -0.0435
- CCGCGAGC — lower, -0.0368
- GCCCGGCA — lower, -0.0489
- GGAGTACC — lower, -0.0959
- TGTAGCAA — lower, -0.0217
- TAAAGAAA — higher, 0.162
- ATGGGCCA — lower, -0.112
- GACAAACA — lower, -0.0622
- CGGTCCAC — lower, -0.225
- CTGGCTTC — higher, 0.362
- CTGGCTTA — lower, -0.159
- CAGGCTTC — higher, 0.213
- GCAAAGAA — lower, 0.00261
- CGCAACCG — higher, 0.24
- ACACCAGC — lower, -0.126
- ACAAGCCA — lower, -0.275
- AGAAGCCG — higher, 0.399
- AGAAGCCC — higher, 0.386
- AGGAGCCT — higher, 0.109
- AGGAGCCC — higher, 0.294
- TGAAGCCA — lower, -0.0656
- CGAAGCCC — higher, 0.268
- AGAAGCCT — higher, 0.273
- AAAAGCCC — lower, -0.194
- AGGAGCCG — higher, 0.269
- AGAAGCAG — higher, 0.174
- AGAAGCCA — higher, 0.362
- GACCACAA — lower, 0.0254
- AATCGCAA — lower, 0.0343
- CGCCGCAG — higher, 0.103
- ATCAGATA — lower, -0.111
- CGAAGCCA — higher, 0.272
- CCAAGCCG — lower, -0.0556
- CGAAGCCG — higher, 0.285
- AGCAAAGG — lower, -0.135
- AAAGGACG — lower, 0.025
- ATTGTGAG — lower, -0.17
- AATTAGGG — lower, -0.012
- AATTAGGT — higher, 0.0846
- ATTTAGGA — higher, 0.286
- CATTAGGC — lower, -0.0378
- GATTAGGA — higher, 0.169
- CAATAGGA — higher, 0.13
- AAATAGGA — higher, 0.335
- AATTAGGA — higher, 0.315
- TAATAGGA — higher, 0.278
- ATTTAGGG — higher, 0.196
- AATTAGGC — higher, 0.327
- CTTTAGGA — higher, 0.249
- GACTTTCA — higher, 0.0748
- AATTCGAT — lower, -0.0107
- GTCCGTAA — higher, 0.215
- GTACCTAC — lower, -0.0043
- CCATCGTA — lower, -0.145
- AGGCTCAA — lower, -0.283
- AATCTTGA — higher, 0.1
- AATTGTTA — higher, 0.116
- AAGGAACT — lower, 0.0335
- AGGGAACC — higher, 0.203
- GAGGAACC — higher, 0.318
- CGGGAACC — higher, 0.289
- AAGGAACC — higher, 0.285
- GGGGAACC — higher, 0.161
- CGGGAACG — lower, -0.0928
- GAGGAACA — lower, -0.193
- AAGGAACG — lower, -0.0671
- CAGGAACA — lower, -0.125
- CAGGAACG — higher, 0.118
- CAGGAACC — higher, 0.32
- ATCTAGAT — lower, 0.0364
- TCAAAACA — lower, 0.0365
- CGAATGTA — lower, -0.0414
- ATCCTTAC — lower, 0.0414
- AAAGAATA — lower, -0.0583
- ATTAAAAG — higher, 0.239
- GATTAAAA — higher, 0.249
- ATTAAAAC — higher, 0.113
- TATTAAAA — higher, 0.243
- CATTTAAA — higher, 0.287
- CATTTTAA — higher, 0.252
- ATTAAAAA — higher, 0.332
- CATTAAAA — higher, 0.306
- TATTTAAA — higher, 0.243
- GGGGGAGA — lower, -0.233
- ATGTTCCA — higher, 0.15
- CCCAACGG — lower, -0.0188
- GGAGCGGA — higher, 0.187
- CGCCGCAC — lower, 0.0199
- AGGGAAAA — higher, 0.108
- CAGAGGAA — lower, 0.0251
- GAGAGGAA — higher, 0.128
- AAGAGGAA — higher, 0.285
- TAGAGGAA — higher, 0.396
- AAGAGGAT — lower, 0.0595
- AAGAGGAG — lower, -0.0404
